Only some compounds are listed: those with a hit (about 1.4% of all), similar ones and a draw of the others.
E coli Lon inh: inhibitors of E. coli Lon protease | P0A9M0 | purified E. coli Lon protease, fluorescence polarization | inhibition, % at 7.94 µM | 0.42% of 360,000 active | AID 602123; in the data active = inhibition above about 13%, passing the limit was not always enough
MCL1 BIM primary: inhibitors of human MCL1 binding to BIM-BH3 peptide; Q07820; GST-MCL1 / FITC-Bim-BH3 fluorescence polarization; inhibition, % at 10.9 µM; 0.68% of 320,000 active;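 active = inhibition above the mean inhibition of all tested compounds plus 3 SD, set per campaign, cut at about 40% in these data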;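 note: higher means more loss of mP so more displacement of Bim peptide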
Bcl-xL primary: Bcl-xL (human) inhibition; 0.7% of 320,000 active; GST-Bcl-xL / FITC-Bim BH3 peptide fluorescence polarization; AID 2129; inhibition, % at 10.9 µM; Q07817;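 active = inhibition above the mean of all tested compounds plus 3 SD, cutoff set per campaign, cut at about 30% in these data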;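 note: inhibitors lower millipolarization by displacing the labeled peptide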
Target sequence (Q07817 whole entry, looked up): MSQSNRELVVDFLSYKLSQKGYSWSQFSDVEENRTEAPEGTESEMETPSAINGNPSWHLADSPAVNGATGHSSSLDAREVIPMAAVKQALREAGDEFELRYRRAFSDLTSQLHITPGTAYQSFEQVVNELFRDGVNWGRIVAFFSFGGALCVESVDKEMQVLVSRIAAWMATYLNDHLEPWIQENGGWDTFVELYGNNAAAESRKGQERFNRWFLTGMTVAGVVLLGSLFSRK
MEX-5 binding: C. elegans MEX-5 TCR-2 RNA binding activity; Q9XUB2; MEX-5/FITC-TCR2 RNA binding, fluorescence polarization; active compounds read low; activity score (negative = inhibition of binding), % at 10 µM; 0.38% of 300,000 active; AID 1832;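 active = inhibition past about -25% in most replicates, and total fluorescence under double the plate's negative control median, limit read from the data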
GLD-1 RNA inh: GLD-1-TGE RNA interaction inhibition (C. elegans). Q17339. inhibition, % at 5.96 µM. 0.44% of 320,000 active. purified GLD-1 + fluorescein TGE RNA, fluorescence polarization;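 active = percent inhibition above a per-plate cutoff, the plate mean of test compounds plus 3 SD, cut at about 30% in these data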
A number is an active result; - = inactive; . = no result given; + = active, no number.

SMILES	E coli Lon inh	MCL1 BIM primary	Bcl-xL primary	MEX-5 binding	GLD-1 RNA inh
CC1(C(=O)NS(=O)(=O)C2CC2)CCCN(C(=O)c2cccc(Cl)c2)C1 (stereo unspecified)	-	.	.	.	.
CN(C)c1ccc(/C=C(\C#N)C(=O)NCc2ccco2)cc1	.	-	-	-42	-
COc1ccccc1NS(=O)(=O)c1cccc(C(=O)N/N=C2\CC(=O)CC(C)(C)C2)c1	-	-	-	-	59
Cc1ccc(/C=N/Nc2ncnc3nc[nH]c23)cc1	-	-	-	-26	-
CNc1cnc(-c2ccccc2OC)cn1	-	.	.	.	.
Nc1cccc2c1C(=O)N(CCOc1ccccc1F)C2=O	-	-	35	-	-
CCN1/C(=C/C(C)=C/c2sc3ccccc3[n+]2CC)Sc2ccccc21	-	-	33	-	+
Cc1ccc(CNC(=O)/C(C#N)=C\c2ccc(N(C)C)cc2)cc1	.	-	-	-60	-
C[C@@H]1CN([C@H](C)CO)C(=O)CCCn2nncc2CO[C@@H]1CN(C)C(=O)Nc1ccnc(N2CCOCC2)c1	-	.	.	.	.
O=C(O)CCC(=O)NNc1nc(-c2ccccc2)c2cc(Cl)ccc2n1	-	-	-	-44	-
O=C1S/C(=C/c2ccccc2)C(=O)N1CC(O)Cn1c2ccccc2c2ccccc21 (stereo unspecified)	-	-	-	-	-
CCC/C(C#Cc1ccc(N(C)C)cc1)=C1/c2ccccc2C(=O)N1c1ccccc1	-	.	.	.	119
Oc1ccc(/C=N/Nc2ccnc3cc(Cl)ccc23)cc1O	-	-	-	-	-
CCNC(=S)NC(=NCc1cccnc1)Nc1nc(C)cc(C)n1	-	46	38	-	-
C=CC[C@@H](CC(=O)N(CCO)Cc1ccccc1)C(=O)N[C@@H](COC(=O)[C@H](CC=C)CC(=O)OC(C)(C)C)Cc1c[nH]c2ccccc12	-	.	.	.	-
CC1CCCC(C)N1C(=O)CSc1nnnn1-c1cccc2c1CCCC2 (stereo unspecified)	-	-	-	-	55
CCOC(=O)c1ccc(N2C(=O)C3C(C2=O)C(C(=O)c2ccc(Cl)cc2)N2CCCC32)cc1 (stereo unspecified)	-	-	58	-	-
Nc1nc(-c2ccccc2)[nH]c(=O)c1N	-	-	-	-26	-
CCN1/C(=C\C(=S)Nc2ccccc2)Sc2ccccc21	-	-	-	-	-
O=C/C(=C\Nc1ccccn1)c1nc2ccccc2o1	-	-	-	-37	-
O=C(NNC(=O)c1ccc(Br)o1)c1ccc(NS(=O)(=O)c2cccs2)cc1	-	.	.	.	.
CC(C(Sc1ccccc1N)c1ccccc1)[N+](=O)[O-] (stereo unspecified)	-	-	-	-	-
COc1ccccc1NC(=S)NNC(=O)c1cc(C)n(C)n1	-	-	-	-26	-
C(=C\c1ccccn1)/c1ccccn1	-	-	-	-	-
COc1ccc(-c2cc3c(=O)n(CC(=O)Nc4ccc(C(C)=O)cc4)ncn3n2)cc1	-	-	73	-	-
SMILES	E coli Lon inh	MCL1 BIM primary	Bcl-xL primary	MEX-5 binding	GLD-1 RNA inh
CCNC(=O)C1(C)CCN(Cc2ccc(OC(F)(F)F)cc2)C1 (stereo unspecified)	-	.	.	.	.
C[C@H]1CN([C@@H](C)CO)S(=O)(=O)c2ccc(Br)cc2O[C@H]1CN(C)C(=O)CCN1CCCCC1	-	.	.	.	.
CCOC(=O)C1=C(C)N=c2s/c(=C\c3cccn3C)c(=O)n2C1c1cccc(OC)c1OC (stereo unspecified)	-	-	-	-40	-
CCCCN1C2=C(C(=O)CCC2)C(c2ccc(Cl)c(Cl)c2)C2=C1c1ccccc1C2=O (stereo unspecified)	-	43	44	-	-
COCCNC(=O)C1(C)CCCN(C(=O)c2cccc(C(F)(F)F)c2)C1 (stereo unspecified)	-	.	.	.	.
O=C1CCNc2c(Cl)cc(Cl)cc21	-	-	32	-	-
CC(=O)N1c2ccc(S(=O)(=O)N3CCCC(C(=O)Nc4ccc(F)cc4)C3)cc2CC1C (stereo unspecified)	-	-	73	-	-
O=C(O)C1(Nc2ccc(Br)cc2)CCCC1	-	.	.	.	.
Cc1ccc(NC(=O)c2cc(S(=O)(=O)N3CCCCC3)c[nH]2)cc1Cl	-	.	.	.	.
NC(c1csc(Nc2nncc3ccccc23)n1)C1CCCCC1 (stereo unspecified)	-	.	.	.	.

Compound activity from PubChem.
